# Assay results reported in the supplement of paper PMC6555819.
# Legend:
# Assay in all cases: PBM binding z-score (relative to random genomic background probes); higher = stronger binding; sequences stand for … in GC…GCGATTGACAGCGTAGAATGAAGG
# [1] = tested on: PPARg:RXRa DBDmut IVT, anti-RXR (DBD mutation: RXRa K156A/R161A, NR concentration 270 nM, RXRa partner concentration 90 nM)
# Method in brief: (§1)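 Each nuclear receptor dimer, without ligand, was incubated for 1 h on custom Agilent 4×180K protein-binding microarrays. Binding was detected with antibodies against each partner (one per run), and scanned fluorescence was regression-normalized. The binding z-scores are referenced to random human genomic background probes.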
# [2] = tested on: PPARg:RXRa IVT, anti-PPARg (NR concentration 270 nM, RXRa partner concentration 90 nM)
# Method in brief: as §1
# [3] = tested on: PPARg DBDmut:RXRa IVT, anti-PPARg (DBD mutation: PPARg1 K132A/R137A, NR concentration 270 nM, RXRa partner concentration 90 nM)
# Method in brief: as §1
# [4] = tested on: PPARg DBDmut IVT, anti-PPARg (DBD mutation: PPARg1 K132A/R137A, NR concentration 270 nM)
# Method in brief: as §1
# [5] = tested on: PPARg homodimer (NR concentration 180 nM)
# Method in brief: as §1
# [6] = tested on: PXR:RXRa (NR concentration 270 nM, RXRa partner concentration 90 nM)
# Method in brief: as §1
# [7] = tested on: PXR homodimer (NR concentration 270 nM)
# Method in brief: as §1
# [8] = tested on: RARa:RXR (NR concentration 270 nM, RXRa partner concentration 90 nM)
# Method in brief: as §1
# [9] = tested on: RARa homodimer (NR concentration 270 nM)
# Method in brief: as §1
# [10] = tested on: RARb:RXRa (NR concentration 270 nM, RXRa partner concentration 90 nM)
# Method in brief: as §1
# [11] = tested on: RARb homodimer (NR concentration 270 nM)
# Method in brief: as §1
# [12] = tested on: RARg:RXRa (NR concentration 270 nM, RXRa partner concentration 90 nM)
# Method in brief: as §1
# [13] = tested on: RARg homodimer (NR concentration 270 nM)
# Method in brief: as §1
# [14] = tested on: RXRa DBDmut IVT, anti-RXR (DBD mutation: RXRa K156A/R161A, NR concentration 90 nM)
# Method in brief: as §1
# [15] = tested on: RXRa homodimer (NR concentration 180 nM)
# Method in brief: as §1
# [16] = tested on: THRa:RXRa (NR concentration 90 nM, RXRa partner concentration 90 nM)
# Method in brief: as §1
# [17] = tested on: THRa homodimer (NR concentration 90 nM)
# Method in brief: as §1
# [18] = tested on: VDR homodimer (NR concentration 270 nM)
# Method in brief: as §1
Sequence,PBM binding z-score [1],PBM binding z-score [2],PBM binding z-score [3],PBM binding z-score [4],PBM binding z-score [5],PBM binding z-score [6],PBM binding z-score [7],PBM binding z-score [8],PBM binding z-score [9],PBM binding z-score [10],PBM binding z-score [11],PBM binding z-score [12],PBM binding z-score [13],PBM binding z-score [14],PBM binding z-score [15],PBM binding z-score [16],PBM binding z-score [17],PBM binding z-score [18]
CGAACTAAGTCAGAACAGGACAGTGAAGGATGAT,0.607,0.0567,0.659,0.276,0.404,-0.17,0.204,0.137,0.452,-0.103,0.68,0.103,0.431,0.106,0.167,1.14,-0.281,-0.107
GCTCGCAGGACAAGGTCAGAGCTTTGTCCGTAGA,-0.189,0.355,-1.69,-1.23,-0.0307,1.35,-0.47,1.6,-1.24,3.05,2.58,2.71,2.74,0.16,2.1,2.5,1.09,-0.354
CGAACTAGGTCATCCAGGACTGTGAATACATTGA,8.21,8.17,6.94,2.3,3.35,1.48,0.582,2.24,0.701,3.73,2.93,4.02,4.47,2.26,2.62,2.95,1.17,1.39
AGTCAAAGTTCACTAGGTAACGTAGGATTCAGCT,2.76,4.99,0.535,0.509,2.04,3.89,2.85,2.82,0.778,4.83,3.85,4.87,5.63,4.05,3.74,1.98,0.256,3.59
CGAACTACGTCAAGGACAGTGAATCTCCGCACGC,-0.146,-0.464,-0.384,-0.387,-0.76,-0.445,0.128,-0.00341,-0.551,0.27,0.242,-0.205,0.151,0.114,0.0152,1.67,1.13,0.0374
TCATATAGGTAAATGCTAGGTGAACGTCCGATCT,4.03,2.94,0.935,1.01,0.675,0.493,0.0506,0.769,0.634,0.536,0.575,0.645,0.417,1.4,0.952,1.56,0.84,0.0802
ATATGTAGGTTAAGGGACATTCAGGTTGGTTCGC,6.93,6.99,1.67,1.87,1.9,0.934,0.687,1.15,1.63,1.57,1.6,1.28,1.27,0.615,1.25,1.14,0.815,1.69
AGAATGAGGTTACCAAAGACCAGGGAAACGCTTG,3.86,3.33,0.85,0.62,0.291,1.22,-0.349,2.06,-0.134,2.11,0.685,2.01,1.51,1.02,2.79,2.87,0.659,0.4
TCATTTAGGTAAAGGTGAAAGTCGAACGATATGA,3.05,3.75,1.29,2.17,1.2,1.35,0.193,1.92,1.42,2.05,1.52,1.74,1.44,0.874,2.07,2.01,0.0517,0.0443
ACTATTAGTTGACTTACGGCAACCGATACGACGC,-0.0111,0.189,0.614,1.35,0.496,-0.0445,-0.0464,0.256,0.942,0.199,0.0214,0.528,0.668,0.643,0.39,0.386,-0.0482,-0.179
GCTGCTAGGTCAGGTGGGTCAGCTAACGGGTACG,2.85,3.22,0.103,-0.61,1.05,1.28,-0.409,1.66,-0.0518,3.56,3.64,3.41,4.26,0.0363,2.07,2.57,0.719,0.861
GCTGCTAGGTCAACTGATGGTCAGCTTAAGCTCG,5.04,4.2,-0.326,-0.587,2.5,1.85,-0.712,3.1,-0.0481,4.24,3.69,5.24,5.28,1.76,3,3.07,0.988,-0.0541
CCTTACGGATCAAGGTTATAGCACGGGTGGTACG,-0.655,0.0573,-0.059,0.154,0.562,0.548,0.798,0.636,1.03,0.891,0.857,0.538,0.518,-0.178,0.793,1.16,0.694,0.886
CGAACTAGGTCAAGGATAGTGAATCTCCGCACGC,8.31,8.31,3.8,1.33,2.41,0.863,-0.425,1.96,0.921,3.73,3.08,3.74,4.44,1.47,2.58,2.67,1.35,0.279
ACTCGCAGGCCAAGGGTCACTCAAGATTAGTCCG,0.79,2.88,-0.175,0.18,2.03,3.45,-0.231,4.23,0.673,3.6,3.81,4.36,3.98,1.03,3.97,2.95,0.204,0.901
CCTTACGGGTCAAGGTTATTGCACGGGTGGTACG,2,3.61,-0.367,-0.115,2.22,3.62,0.512,4.2,0.978,4.12,3.5,4.83,4.5,0.197,5.06,3.04,0.977,1.95
TCTCGTAGGACACGAAGGTCAGAGCTTTCCAGAG,1.67,1.28,-0.564,-1.07,0.78,1.35,-0.171,1.75,-0.101,2.89,3.42,2.46,2.96,0.604,1.63,1.98,0.187,0.463
CCGAGTAGGTTATGGGGCATTCAAGCAACGGTGA,3.32,3.2,-0.98,0.0415,1.36,-0.0285,-0.292,0.26,-0.114,1.08,0.855,0.557,0.579,0.355,0.617,0.205,0.0762,0.0962
ATCTCTAGGTAAAGATAGTTCAGTGAATGCAAAT,2.16,1.66,1.03,1.61,0.566,0.795,0.763,0.643,0.47,0.654,0.887,0.422,0.748,-0.0413,0.163,0.71,0.0896,0.419
ATCTCTAGGTAAAAGTTCGGTGAATCCCGAGGAT,2.29,2.74,1.06,1.26,0.445,0.402,0.883,0.471,0.857,0.906,0.446,0.536,0.526,0.2,0.463,0.583,0.177,0.68
CCGACTGGGGCAAGGTGACCATAACGCACAGCCA,2.69,3.79,-0.323,-0.812,0.0642,-0.346,-0.578,-0.0197,-0.0269,1.14,1.11,0.469,0.934,-0.745,0.419,0.718,0.18,-0.459
GCTCACGGGTCAAAGGTTATAGCATGAATAGAAT,2.57,4.03,0.462,0.56,2.09,6.14,0.22,8.47,0.284,4.46,3.32,6.64,4.64,2.36,9.1,3.78,-0.0294,1.19
TCTATTAGTGGAAGGGCAACCGACGAGTCCGTTT,2.03,0.68,0.155,-0.147,0.597,0.698,0.821,0.778,0.46,1.59,1.21,0.443,0.673,1.28,0.619,0.13,0.0131,1.3
AGCATGAGGTTAAGATCAGGGAAACAGAATACAT,0.0322,0.624,0.52,-0.142,0.333,1.23,0.477,2.07,0.813,2.02,0.891,2.08,1.62,0.954,2.58,2.66,0.635,0.646
TTACCATGGTGAAGGTCGTTGATCCCTCTGTAGA,-0.0288,0.772,-0.132,-0.462,0.317,1.1,0.0781,0.942,-0.727,0.811,0.835,0.184,-0.00813,-0.163,1.07,0.611,-0.36,0.502
TCATCTAGGTAAAGGTGAAAGTCGAACGATATGA,4.03,4.69,1.07,0.677,1.57,0.89,0.0192,1.61,0.277,2.05,1.65,1.58,1.28,0.923,2.08,1.75,0.0366,0.215
CCTAGCAGGGCAATCTGGGTCACTCAAGGCTTGA,4.48,5.72,-0.465,-0.641,0.648,1.65,-0.451,1.89,-0.799,2.06,2.36,1.56,1.89,0.252,0.981,4.24,-0.0319,-0.354
ATATGTAGGTTATCGGCTCATTCAGTTTGCGCAT,6.92,6.58,2.28,1.66,1.39,0.282,0.405,0.31,1.01,0.662,0.158,0.446,0.752,0.79,0.927,0.266,0.293,0.816
CCTCACGGGTCACGAGGTTATAGCACGACGAGCG,1.87,3.65,0.599,-0.0554,3.5,4.4,0.143,5.63,0.537,4.43,3.79,5.79,5.33,1.43,6.4,3.36,1.24,2.22
